# Bioassay records deposited in PubChem by The Scripps Research Institute Molecular Screening Center.
# Most compounds without a hit are left out; they make up all but 5.7% or so of the library.
# DAX1 inh-1: DAX1 (NR0B1) inhibitors on StAR promoter, primary screen, cell-based, luminescence, SF-1 (NR5A1), full-length DAX-1; HEK293T StAR-luciferase reporter, SF-1/DAX-1 repression relief; inhibition, % at 6.8 µM; actives 1.1% (n = 370,000); AID 652010, 2013;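 active = inhibition above the mean over all tested compounds plus 3 SD, cut at about 3.6% in these data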;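 also: 0% = DAX-1 cells with DMSO and 100% = cells lacking DAX-1 with DMSO; higher inhibition means more luminescence from relief of DAX-1 repression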
# ssDAF12 agonist: S. stercoralis DAF-12 nuclear receptor activators, primary screen, cell-based, luminescence, HEK293, GRIP1 co-expression, lit1-tk-luc; Nuclear hormone receptor DAF-12 (Strongyloides stercoralis); HEK293 ssDAF-12/GRIP1 lit1-tk-luc reporter; % of 3 µM dafachronic acid response; activation, % at 6.8 µM; actives 1% (n = 370,000); AID 652126, 2013;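 active = activation above the mean over all tested compounds plus 3 SD, cut at about 0.9% in these data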;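 also: 0% = DMSO-only wells and 100% = 3 µM delta7-dafachronic acid wells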
# hcDAF12 agonist: H. contortus DAF-12 nuclear receptor activators, primary screen, cell-based, luminescence, HEK293, lit1-tk-luc reporter; HEK293 hcDAF-12 lit1-tk-luc reporter; 0% DMSO, 100% Δ7-dafachronic acid; actives 1.4% (n = 370,000); AID 652067, 2013; activation, % at 6.8 µM;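 active = activation above the mean of all tested compounds plus 3 SD, cut at about 5.5% in these data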;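 also: 100% = response to 3 µM Δ7-dafachronic acid high control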
# DAX1 inh-2: DAX1 (NR0B1) inhibitors, primary screen, cell-based, HEK293, Gal4-DAX1, luciferase luminescence | HEK293 Gal4-DAX1 luciferase reporter | inhibition, % at 6.75 µM | actives 0.99% (n = 340,000) | AID 504766, 2011;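 active = inhibition above the mean over all tested compounds plus 3 SD, cut at about 4.2% in these data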;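 also: 0% = DAX1-transfected cells with DMSO and 100% = empty-vector control cells with DMSO; inhibition shows as a rise in luminescence from relieved DAX1 repression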
# hgDAF-12 ag: H. glycines DAF-12 receptor agonists, primary screen, cell-based, luminescence, HEK293, GAL4 fusion, UAS-luciferase | actives 1.8% (n = 370,000) | HEK293 GAL4-hgDAF12 UAS-luciferase reporter, agonist luminescence; normalized to butyrate control | activation, % at 6.8 µM | AID 687014, 2013;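 active = activation above a cutoff set at the mean of all screened compounds plus 3 SD, cut at about 10% in these data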;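 also: 0% = DMSO wells and 100% = sodium butyrate wells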
# AHR activator: AHR activators, primary screen, cell-based, luminescence, luciferase reporter, human; Aryl hydrocarbon receptor (Homo sapiens), P35869; AHR-responsive luciferase reporter cells; activation, % at 5 µM; actives 2.5% (n = 320,000); in the data active = activation above about 47%;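 also: 0% = vehicle wells and 100% = reference agonist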
# AHR act confirm: AHR activators, confirmation, cell-based, luminescence, luciferase reporter, human | shares compounds with AHR activator | human cells, AHR-responsive luciferase reporter | activation, % at 9 µM | actives 87% (n = 2,300) | AID 2845, 2010; in the data active = activation above about 49%;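 also: HepG2 hepatoma cells carrying a DRE-driven firefly luciferase reporter; 0% = vehicle wells and 100% = reference agonist wells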
# PXR counter: human PXR activators, counter-screen for AHR activator project, cell-based, luciferase luminescence | shares compounds with AHR activator | cell-based PXR reporter | activation, % at 11.6 µM | actives 88% (n = 2,300); in the data active = activation above about 11%;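 also: human hepatoma DPX-2 cells expressing full-length human PXR; 0% = DMSO and 100% = reference agonist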
# Target sequence (O75469 whole entry, looked up): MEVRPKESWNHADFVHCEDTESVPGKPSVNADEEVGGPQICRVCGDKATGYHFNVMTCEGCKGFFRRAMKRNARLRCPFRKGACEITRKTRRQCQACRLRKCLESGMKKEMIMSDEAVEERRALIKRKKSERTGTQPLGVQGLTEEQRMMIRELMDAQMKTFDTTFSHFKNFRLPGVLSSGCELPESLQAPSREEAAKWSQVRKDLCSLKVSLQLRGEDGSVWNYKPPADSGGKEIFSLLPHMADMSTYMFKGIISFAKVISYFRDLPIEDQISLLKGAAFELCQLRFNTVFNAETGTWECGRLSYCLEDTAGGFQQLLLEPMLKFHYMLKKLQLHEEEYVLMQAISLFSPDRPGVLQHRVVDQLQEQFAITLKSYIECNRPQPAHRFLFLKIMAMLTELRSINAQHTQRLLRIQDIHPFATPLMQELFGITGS
# * hit, by the source's call; x = no result shown.
SMILES,DAX1 inh-1,ssDAF12 agonist,hcDAF12 agonist,DAX1 inh-2,hgDAF-12 ag,AHR activator,AHR act confirm,PXR counter
CCc1nc(SCC(=O)N2CC(=O)Nc3ccccc32)c2c(C)c(C)sc2n1,0,-1,-1,0,1,9,x,x
Cc1ccc(-c2nc(CN3CCCCC3CCN3CCCC3=O)c(C)o2)o1 (centres undefined),0,0,-2,0,2,3,x,x
CCOC(=O)C1CCCN(C(=O)CC(c2ccccc2)c2ccccc2)C1 (centres undefined),0,-2,-2,-1,1,0,x,x
CN(C)c1cc(-c2ccc(Br)cc2)oc(=O)c1Cl,-1,-1,-1,x,-1,85*,70*,22*
O=C1c2cc(F)ccc2-n2c1nc1ccccc1c2=O,-1,-1,-1,-1,-6,100*,-16,-17
Cc1ccc(CNC(=O)[C@H]2O[C@@H](n3ccc(N)nc3=O)[C@H](O)[C@@H]2O)o1,0,-1,-2,x,0,x,x,x
COc1ccc(NS(=O)(=O)c2ccc3oc(Nc4ccc5c(c4)OCCO5)nc3c2)cc1,0,-1,1,1,2,87*,60*,19*
Cc1ccc(NC(=O)C(=O)Nc2ccc(C)cn2)nc1,1,-1,0,0,4,-3,x,x
O=C(NNC(=O)c1cc2cc3ccccc3nc2s1)c1ccc(F)cc1,0,-1,-1,-1,1,91*,46,12*
CCCNC(=O)c1ccc2c(=O)n(Cc3ccco3)c(=S)[nH]c2c1,0,-2,1,1,-4,88*,70*,34*
Oc1ccc(Nc2nc(-c3cccs3)cs2)cc1,0,-1,-2,2,-1,0,x,x
COc1cccc(C(=O)Nc2cccc3ccccc23)c1OC,0,-1,-1,-1,1,117*,108*,44*
CC12CCC(=O)N1C(C(=O)Nc1nc3ccc(Cl)cc3s1)CS2 (centres undefined),0,0,1,2,-1,127*,110*,65*
CNC(=O)c1cccnc1Nc1cccc(C(F)(F)F)c1,0,-1,2,0,-2,120*,105*,15*
Cc1nc(NC(=O)c2ccccc2)sc1-c1csc(Nc2ccc(F)cc2)n1,x,x,x,x,x,23,x,x
COc1ccc(C=C(C(C)=O)C(=O)c2ccccc2)cc1,-2,-1,-1,x,4,x,x,x
COc1cccc(N2CCN(Cc3cccnc3)CC2)c1,0,-1,0,0,0,6,x,x
CCN(CC)c1ccc(NC2=C(Cl)C(=O)c3ccccc3C2=O)cc1,x,x,x,0,x,37,x,x
C/C(=C\C(=S)Nc1ccccc1)Nc1cccc2ccccc12,-1,0,3,1,1,94*,28,17*
CC1(C)CC(=O)C=C(c2ccc(COC(=O)/C=C/c3ccccc3)cc2)C1=O,-1,-1,0,0,3,x,x,x
COC(=O)[C@H](C)NC(=O)COc1ccccc1,-1,-1,1,0,-1,-2,x,x
COc1ccc2c(c1)cc1n2CCN=C1NCCO,1,-1,-1,4,1,6,x,x
O=C(CSc1ccc2ccccc2n1)c1ccc2c(c1)OCO2,3,2.3*,5,2,10,103*,27,24*
O=C(CN1CCCCCC1)Nc1ccc(Br)cc1,-1,-2,0,0,1,84*,112*,60*
O=c1[nH]cnc2c1sc1nc(C(F)F)cc(-c3ccccc3)c12,0,0,3,0,-2,106*,76*,10*
SMILES,DAX1 inh-1,ssDAF12 agonist,hcDAF12 agonist,DAX1 inh-2,hgDAF-12 ag,AHR activator,AHR act confirm,PXR counter
CCN(C(=O)COC(=O)c1cccn1C)C1CCS(=O)(=O)C1 (centres undefined),0,-1,0,0,1,-1,x,x
O=C(NCc1ccccn1)c1ccc2ccccc2n1,1,-1,-1,0,1,91*,86*,16*
Cc1ccc(NC(=O)/C(=C/c2cccs2)NC(=O)c2ccco2)c(C)c1,1,-1,-1,3,1,8,x,x
O=C(c1cccc(S(=O)(=O)N2CCc3ccccc32)c1)N1CCN(c2ccccn2)CC1,-1,-2,-1,-6,-9,80*,93*,200*
CC1CCc2nc(NC(=O)C3CC3)sc2C1 (centres undefined),2,0,4,1,6,135*,105*,37*
N#Cc1cc(-c2ccccc2)oc1NC(=O)c1ccccc1,-1,-1,-1,1,-1,16,x,x
COc1ccc(OC)c2nc(-c3cccnc3)ccc12,0,-1,2,2,4,93*,143*,22*
O=C(NCCCn1ccnc1)c1cc(Cl)cc(Cl)c1,0,-2,-1,-1,-1,87*,74*,22*
Cn1cccc1/C=N/n1c(-c2ccc(Cl)cc2)n[nH]c1=S,0,-1,-1,0,0,89*,81*,25*
COc1ccc(N=CC2=C(O)CC(c3ccccc3)CC2=O)c(OC)c1 (centres undefined),-2,-1,-1,1,2,116*,104*,21*
COc1cccc(/C=C2\SC(=O)N(CCC(=O)NNC(=O)c3ccccc3Cl)C2=O)c1,0,-1,-2,-1,0,36,x,x
COC(=O)c1nc(NC2=NCCCCC2)n[nH]1,0,0,-1,1,1,1,x,x
Fc1ccc(/C=N/NC(=S)Nc2cccnc2)cc1,0,-1,3,0,3,105*,53*,19*
O=C(CN1CCN(Cc2ccc(F)cc2)CC1)Nc1nc2ccccc2s1,0,0,3,1,1,11,x,x
COc1ccc(NC(=O)c2c(Cl)nc3ccccn23)cc1,1,-2,-1,-1,1,86*,47,10
